This is a sample that favours compounds with a hit; in the whole collection about 12% have one here.
HP1b binding inh – blocks HP1-beta chromodomain binding to methylated histone tails; P83916; AlphaScreen HP1-beta / biotin-H3K9me3 peptide binding; Potency, µM (titrated, usually from 114 µM), actives largely listed as inhibitors; 390,000 tested, 0.56% active; note: nearly all actives have a fitted effect of over 70% in size
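HP1-beta protein (50 nM final) preincubated 30 min at room temperature with biotinylated H3(1-18)K9me3 peptide (50 nM) in PBS pH 7.4, 0.01% Tween-20, then compound added for 30 min. AlphaScreen streptavidin donor/nickel chelate acceptor beads (10 ug/mL final), 30 min dark, luminescence read.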
PI5P4Ka inh – inhibitors of human PI5P4K alpha; P48426; PI5P4Kalpha enzyme, ADP-Glo luminescence, 60 min; stronger effect = lower value; 330,000 tested, 1.2% active; AID 652105; max response, %; active = max response of -50% or lower; inconclusive = between -30% and -50%; inactive = -30% or higher; note: value at the top dose of about 77 µM
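ADP-Glo luminescence end-point after a 60 min room-temperature kinase reaction. PI5P4Kalpha and substrate in HEPES pH 7.4 buffer with EGTA, 0.1% CHAPS and 5% DMSO; ATP at 5 microM final.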
JMJD2A Tudor inh – inhibitors of human JMJD2A Tudor domain; O75164; AlphaScreen JMJD2A-Tudor / H3K4me3 peptide binding; Potency, µM (titrated, usually from 114 µM), actives largely listed as inhibitors; 390,000 tested, 4.4% active; AID 504339; note: nearly all actives have a fitted effect of over 50% in size
PLK1 PBD block – blocks phosphopeptide binding to human PLK1 polo-box domain. P53350. Plk1 PBD binding of FITC phosphopeptide, fluorescence polarization. Potency, µM, actives largely listed as inhibitors. 360,000 tested, 2.8% active; note: series mostly up to about 57 µM; nearly all actives have a fitted effect of over 65% in size
G9a inh – G9a (human) methyltransferase inhibition; Q96KQ7; G9a H3K9 monomethylation, AlphaScreen, 2 h; Potency, µM (doses to about 102 µM), usual class: inhibitors; 350,000 tested, 8.8% active; note: nearly all actives have a fitted effect of over 75% in size
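AlphaScreen detection with an anti-monomethyl H3K9 antibody quantified product after a 2 h room-temperature reaction containing 500 nM biotinylated H3K9 peptide, 20 µM SAM and 20 nM enzyme, which had been preincubated 15 min with compound.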
BAZ2B inh – blocks human BAZ2B | Q9UIF8 | AlphaScreen BAZ2B-H3K14Ac peptide displacement | Potency, µM (top dose mostly 114 µM), actives largely listed as inhibitors | 360,000 tested, 4.4% active | AID 504333; note: nearly all actives have a fitted effect of over 60% in size
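AlphaScreen displacement of biotin-H3(5-23)K14Ac peptide (50 nM final) from BAZ2B (50 nM final) in PBS pH 7.4, 0.01% Tween-20; complex preformed 30 min RT, then compounds (top 110 uM) 30 min RT, beads 20 min dark.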
Numbers stand for hits; . = inactive; ? = inconclusive; / = no result given; ! = a repeat was not active; [ ] = remark or other dose. Unless noted, calls come from the whole dose curve; as a rule, active = well fitted curve in the direction sought with a large enough effect; inconclusive = small, poorly fitted or top-dose-only effect, or another doubt; inactive = no such curve, though single readings can be large; an effect the other way counts as inactive or inconclusive.

SMILES	HP1b binding inh	PI5P4Ka inh	JMJD2A Tudor inh	PLK1 PBD block	G9a inh	BAZ2B inh
Cc1c(C(=O)O)cccc1-c1ccc(/C=C2/NC(=O)N(c3ccccc3)C2=O)o1	.	.	.	.	?	.
Cc1cccc(OCC(=O)N(Cc2cccs2)C2CCS(=O)(=O)C2)c1C (stereo not drawn)	.	.	.	.	50.1µM	.
Cc1ccc(S(=O)(=O)N(CCC(=O)N2CCOCC2)c2ccccc2)cc1	.	.	.	.	14µM	.
CC(OC(=O)c1cc(=O)[nH]c2ccccc12)C(=O)NC1CCCC1 (stereo not drawn)	.	.	.	.	.	.
CCOc1cccc(C2/C(=C(/O)c3ccc4c(c3)CC(C)O4)C(=O)C(=O)N2CCN2CCOCC2)c1 (stereo not drawn)	.	.	.	.	?	.
C=CCOc1cccc(C2/C(=C(\O)c3ccc4c(c3)OCCO4)C(=O)C(=O)N2Cc2cccnc2)c1 (stereo not drawn)	.	.	?	.	/	50µM
Cc1ccc(S(=O)(=O)Nc2nc3c(s2)C(=O)CC(C)(C)C3)cc1	.	.	.	.	50µM	.
O=S1(=O)CCN(Cc2ccccn2)CC1	.	.	.	.	?	.
Cc1ccc(-n2c(Cc3cccn3C)nnc2SCC(=O)Nc2ccc3c(c2)OCO3)cc1	?	/	45µM	.	?	45µM
O=C(O)CCc1cc(F)c(S(=O)(=O)N2CCN(S(=O)(=O)c3ccc4c(c3)OCCO4)CC2)cc1F	/	/	.	/	/	/
CCNc1nc(NCC)nc(NC(N)=S)n1	.	.	.	.	25.1µM	.
CCC(=O)N1c2ccccc2CC1C(=O)NCc1ccc(OC(C)C)cc1 (stereo not drawn)	.	/	.	/	.	.
CC(=O)NS(=O)(=O)c1ccc(NC(=O)/C=C/c2ccco2)cc1	.	.	.	.	45µM	.
Cc1cccc(-c2noc(CN(C(=O)c3ccc(C)c(C)c3)C(C)C)n2)c1	.	/	.	/	.	.
Cc1ccc(-c2n[nH]c(=S)n2Cc2ccccc2)cc1	.	/	40µM	.	1.6µM	.
COc1ccc(NC(=O)c2cc(C3CCCCN3C(=O)c3ccc4c(c3)CCO4)on2)c(C)c1 (stereo not drawn)	/	.	/	.	/	/
COc1cc(/C=C/c2ccc3c(Br)cc(Br)c(O)c3n2)ccc1O	.	.	.	24µM	.	.
COc1cc(C)ccc1OCCCCNCc1ccccc1	.	.	18µM	.	/	?
CSC1=NSC2=NC(=O)/C(=C/c3coc4ccccc4c3=O)C(=N)N12	.	-61	.	21µM	?	.
Clc1ccc(OCc2nc(-c3ccc(Br)o3)no2)cc1	.	.	.	.	.	.
CCc1ccc(NC(=O)CS(=O)CC(=O)Nc2ccc(N3CCOCC3)cc2)cc1 (stereo not drawn)	.	.	40µM	.	50µM	79µM
Cc1nc(NCc2ccccc2)sc1C(=O)Nc1ccccc1	.	.	.	.	50µM	?
COc1cc(/C(C)=N/Nc2ccc(C(=O)O)cc2)cc(OC)c1OC	.	.	.	.	?	.
COc1ccc(OC)c(NC(=O)N2CCN(S(=O)(=O)c3ccc4c(ccn4C)c3)CC2)c1	.	/	?	/	.	?
CC(=Nc1cccc(O)c1)c1sc2ccccc2c1O	.	/	.	.	?	40µM
SMILES	HP1b binding inh	PI5P4Ka inh	JMJD2A Tudor inh	PLK1 PBD block	G9a inh	BAZ2B inh
O=C(CSc1nc(C2CC2)nc2ccccc12)Nc1ccccc1	.	.	.	.	.	.
Cc1sc2ncnc(SCc3ccc(C(=O)O)cc3)c2c1C	.	.	.	?	44.7µM	.
CCCCc1cc(C(=O)Cc2ccccn2)c(O)cc1O	.	.	.	.	.[2.33 µM]	.
O=C(c1cccs1)N1CCCc2cc(NS(=O)(=O)c3ccc(F)cc3)ccc21	.	/	.	/	.	.
CCNS(=O)(=O)c1ccc(OCCNS(C)(=O)=O)cc1	.	/	89µM	.	.	.
C#CCOCCOCCOCCNc1nc(N2CCN(C(=O)CCCCCCCCCCNC(=O)[C@H](CCCCN)n3cc(C[C@@H](C)CC)nn3)CC2)nc(N2CCN(C(=O)CCCCCCCCCCNC(=O)[C@@H]([C@H](C)O)n3cc(C)nn3)CC2)n1	?	?	56µM	.	.[2.33 µM]	50µM
COc1cc(NC(=O)Cn2c(=O)n(-c3ccccc3)c(=O)c3c4c(sc32)CCCC4)cc(OC)c1	.	/	.	/	.	.
CC1(C(=O)NS(=O)(=O)c2ccccc2C(F)(F)F)CCN1C(=O)CCC1CCCC1 (stereo not drawn)	/	.	/	.	/	/
CCOC(=O)c1c(-c2ccc3ccccc3c2)csc1NC(=O)CCCC(=O)O	.	.	.	23.8µM	?	.
COc1ccccc1NC(=O)N(Cc1ccco1)Cc1cc2ccc(C)c(C)c2[nH]c1=O	.	.	?	.	?	/
Cc1c(Cl)ccc2c(C(=O)O)cc(-c3ccccc3)nc12	.	.	.[11.4 µM]	23.8µM	/	?
Cn1c(=O)c2sccc2n2c(CCCC(=O)N3CCCCC3)nnc12	.	.	.	.	.	.
Cc1ccc2occ(-c3nn[nH]n3)c(=O)c2c1	.	.	28µM	?	?	50µM
Cc1cc(C)nc(SCC(=O)Nc2ccc(S(=O)(=O)Nc3ncccn3)cc2)n1	.	.	.	.	/	.
C/C=C(\C)CN1CCN(c2ccc(C)cc2)CC1	.	.	7.1µM	.	10µM	25µM
O=C(c1ccco1)N1CCN(C(=S)Nc2ccc(Br)cc2Cl)CC1	.	.	.	.	/	.
Cc1cccn2c(=O)c3cc(C#N)c(=N)n(CCN4CCOCC4)c3nc12	.	.	.[11.4 µM]	.	.	50.1µM
COC(=O)c1ccc(C2/C(=C(/O)c3ccc(Cl)cc3)C(=O)C(=O)N2C2CCS(=O)(=O)C2)cc1 (stereo not drawn)	.	.	89.1µM	.	44.7µM	?
CCOC(=O)c1c(-c2ccccc2)csc1NC(=O)c1cc(S(=O)(=O)N2CCOCC2)ccc1C	?	.	.	?	31.6µM	.
COCCn1c(-c2ccc(Br)cc2)csc1=Nc1cccnc1	?	.	45µM	.	40µM	11µM
Cn1nnc2c[n+](CC(=O)c3ccc4ccccc4c3)cc(Br)c21	.	.	.	.	56µM	?
COc1cccc(-c2cn3c(n2)sc2cc(C(=O)NCCc4ccccc4)ccc23)c1	.	/	.	/	.	.
CCCC(C)C(=O)Nc1ccc(S(=O)(=O)N2CCCC2)cc1 (stereo not drawn)	.	.	.	.	70.8µM	.
C/C(=N\O)C(=O)C(CN1CCCCC1)CN1CCCCC1	?	/	.	?	0.891µM	.
CN1CCc2c1nc1ccccc1c2NC(=O)CN1CCCC1	.	.	5.6µM	.	/	?
Cc1ccc(-c2csc3n[nH]c(=S)n23)cc1	?	-95.1	1.12µM	.	1.41µM	28.2µM
O=C(CS(=O)c1ccc(C(F)(F)F)cc1[N+](=O)[O-])Oc1ccccc1 (stereo not drawn)	.	.	.[11.4 µM]	27µM	50µM	?
N#C/C(=C\N1CCN(Cc2ccc3c(c2)OCO3)CC1)c1nc2ccccc2s1	.	/	?	.	40µM	.
Cc1cccc(N2CCN(S(=O)(=O)c3ccc(Cl)nc3)CC2C)c1 (stereo not drawn)	.	.	.	.	/	/

High-throughput results from PubChem BioAssay.
